Data taken from PubChem BioAssay (NCI).
This is part of a sample that, as a whole, favours compounds with a hit. Of some 79,000 tested, about 15% had one in any assay. Calls of active or inactive are those of the source. Cut-off read from the data, not from the text of the source: active = growth inhibition above about 70%; inactive = the rest.

What was measured:
[1] = NCI Yeast Anticancer Drug Screen. Data for the rad50 strain (AID 155);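 note: 0% = growth of vehicle-only cultures of the same strain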; details: S. cerevisiae rad50 strain growth inhibition; at 50.0 µM; active compounds read high
Outline: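 Vehicle-treated cultures provide the reference for the growth inhibition reported for compound-exposed, repair-deficient yeast.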

[2] = NCI Yeast Anticancer Drug Screen. Data for the mec2-1 strain (AID 157); details: S. cerevisiae mec2-1 strain, at 50.0 µM, active compounds read high
Outline: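 Compounds were applied to mec2-1 yeast cells. Their growth was then compared with that of vehicle-treated cultures to give growth inhibition.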

[3] = NCI Yeast Anticancer Drug Screen. Data for the sgs1 mgt1 strain (AID 161);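 note: 0% = growth of cultures given vehicle only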; details: S. cerevisiae sgs1 mgt1 strain, at 50.0 µM, active compounds read high
Outline: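 Yeast cells carrying a defined DNA-repair defect were exposed to test compounds. Growth inhibition was measured relative to vehicle-treated controls.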

[4] = NCI Yeast Anticancer Drug Screen. Data for the cln2 rad14 strain (AID 165);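 note: 0% = growth equal to vehicle treated cultures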; details: S. cerevisiae cln2 rad14 strain, at 50.0 µM, active compounds read high
Outline: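 Strain: cln2 rad14 yeast, altered in cell cycle control and DNA damage repair. Read-out: growth inhibition vs vehicle.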

[5] = NCI Yeast Anticancer Drug Screen. Data for the bub3 strain (AID 167); details: S. cerevisiae bub3 mutant strain, at 50.0 µM, active compounds read high
Outline: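 Mutant yeast screening strain plus compound; vehicle-treated cultures serve as the 0% inhibition reference.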

[6] = NCI Yeast Anticancer Drug Screen. Data for the mlh1 rad18 strain (AID 175); details: S. cerevisiae mlh1 rad18 strain growth inhibition; at 50.0 µM; active compounds read high
Outline: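 A repair-deficient yeast strain is exposed to test compound, and growth is scored relative to vehicle-treated controls.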

Measured: growth inhibition

COc1cc(NCCCCCCCNC(C)C)c2nccc(C)c2c1
inactive: [1] 26.7% | [2] 13.7% | [3] -6.25% | [4] 7.35% | [5] -2.7% | [6] -33.1%

COc1cc(C2c3cc4c(cc3OC(N3CCNCC3)C2C)OCO4)cc(OC)c1OC (configuration not stated)
inactive: [1] -17.5% | [2] -42.8% | [3] -27.8% | [4] -22.7% | [5] -3.6% | [6] -27.5%

Cn1c(C(N)=O)cc(=O)n1-c1ccc([N+](=O)[O-])cc1
inactive: [1] 6.35% | [2] 18.7% | [3] 4.45% | [4] 3.8% | [5] -6% | [6] 0.35%

CCOc1ccccc1NC(=O)C(=O)CC(=O)c1sc(Nc2nnc(-c3ccc(Cl)c(Cl)c3)o2)nc1C
inactive: [1] 20.5% | [2] -11.6% | [3] 21.1% | [4] 21.4% | [5] 31.4% | [6] 17.8%

NNC(=Nc1ccccc1)SCc1ccccc1
inactive: [1] 3.05% | [2] 0.5% | [3] 23.4% | [4] 7.75% | [5] 20.2% | [6] -30.9%

CCOC(=O)C(C)(C(=O)OCC)C(C)Cc1cccc2ccccc12 (configuration not stated)
inactive: [1] -12.6% | [2] 0.95% | [3] -4.45% | [4] -31.4% | [5] -7.15% | [6] -3.6%

CC(=O)NC(Cc1ccc(F)cc1)C(=O)O (configuration not stated)
inactive: [1] -1.75% | [2] -7.85% | [3] -18.1% | [4] -19.7% | [5] -27.6% | [6] -17.9%

NC(=O)/C(=C(/O)C(=O)O)c1ccnc2ccccc12
inactive: [1] 4.85% | [2] -4.8% | [3] 7.35% | [4] -41% | [5] -4.2% | [6] -2.15%

ClC(Cl)(Cl)C(N1CCN(c2ccccc2)CC1)N1CCN(c2ccccc2)CC1
inactive: [1] 8.95% | [2] -34% | [3] -29.4% | [4] -38.5% | [5] -25.9% | [6] -17.6%

Oc1cccc(C(c2ccccc2)c2ccccc2)c1
inactive: [1] -0.6% | [2] 0.3% | [3] -5.5% | [4] -11.1% | [5] -3.6% | [6] -3.95%

ClC1=C(Cl)C2(Cl)CC1(Cl)C1CCCCC12 (configuration not stated)
inactive: [1] 18.9% | [2] -10.4% | [3] 21.4% | [4] -17.4% | [5] 16.6% | [6] -10.6%

CC1(O)CC2C(CC1SC1CC3C(CC1(C)O)C3(C)C)C2(C)C (configuration not stated)
inactive: [1] -48.3% | [2] -33.5% | [3] -45.8% | [4] -26.4% | [5] -51.7% | [6] -33%

Brc1cc2c(cc1CC1CCCCO1)OCO2 (configuration not stated)
inactive: [1] -6.5% | [2] -17.1% | [3] 1.4% | [4] -61.9% | [5] -4.9% | [6] 0.85%

COc1ccc(C(=Cc2cc(OC(C)=O)c3ccccc3c2OC(C)=O)c2ccc(OC)cc2)cc1
inactive: [1] 13.1% | [2] -8.8% | [3] -8% | [4] -15.9% | [5] 3.7% | [6] -0.5%

CCN(CC)CCOC(=O)c1ccc(N=C/C=C/C(C#N)=C/NOC)cc1
inactive: [1] 0.3% | [2] 27.4% | [3] 9.85% | [4] 21.4% | [5] 9.9% | [6] 30.9%

C(=N\NC1=NCCN1)/c1ccccc1
inactive: [1] -1.35% | [2] -9.05% | [3] 5.6% | [4] -36.8% | [5] -7.4% | [6] 13.3%

CCOC(=O)/C=C1\CCC(C)n2c1nccc2=O (configuration not stated)
inactive: [1] -14.1% | [2] 4.8% | [3] -6% | [4] -7.5% | [5] 14.5% | [6] 14.3%

COc1cc(/C=C/C(=O)Oc2ccccc2)ccc1C(=O)O/C=C/c1ccccc1
inactive: [1] 3.65% | [2] -4.7% | [3] 1.85% | [4] 21.4% | [5] -5.15% | [6] 13.5%

NC(=O)Nc1ccc2[nH]c(=O)c3ccccc3c2c1
inactive: [1] 7.4% | [2] -3.35% | [3] 17.2% | [4] 0.6% | [5] -7.15% | [6] 1.45%

OC(CCl)(CCl)CCl
inactive: [1] 9.5% | [2] -11.9% | [3] -9.7% | [4] -16.5% | [5] -2.05% | [6] 18.8%

CC(C)CC(=O)c1ccccn1
inactive: [1] -10.1% | [2] -30.9% | [3] -16.1% | [4] 7.95% | [5] -19% | [6] -0.35%

CCCCOc1ccc([N+](=O)[O-])cn1
inactive: [1] 20.8% | [2] -14.6% | [3] 3.15% | [4] 26.1% | [5] -7.6% | [6] 9.15%

Cn1c(=O)c2[nH]c(N(CCO)CCO)nc2n(C)c1=O
inactive: [1] 7.75% | [2] 9.95% | [3] 23.9% | [4] 21.9% | [5] -2.3% | [6] 15.1%

Cc1cc2c(C#N)c3ccccc3c(=O)n2c2ccccc12
inactive: [1] -0.95% | [2] 6.75% | [3] -1.25% | [4] -7.4% | [5] -13.7% | [6] 3.4%

Cc1cccc2cc3ccc4ccccc4c3cc12
inactive: [1] 29.7% | [2] 13.8% | [3] 21.9% | [4] 14.8% | [5] 4.1% | [6] 20.6%

CCC(CC)COC(=O)CC(CC(=O)OCC(CC)CC)C(=O)OCC(CC)CC
inactive: [1] -12.3% | [2] -4.85% | [3] 9.35% | [4] -20.1% | [5] 1.1% | [6] 24.6%

CC1CCC(OC(=O)Cc2ccccc2)CC1 (configuration not stated)
inactive: [1] 26.7% | [2] 18% | [3] 9.55% | [4] -15.1% | [5] 18.5% | [6] 24.6%

CCCC(=O)c1ccc2c(c1)CCc1cc(O)ccc1-2
inactive: [1] 13.8% | [2] 1.35% | [3] 12.3% | [4] -5.05% | [5] 23.4% | [6] 1.6%

C1=C(c2ccccc2)OC(c2ccccc2)=C(c2ccccc2)[P+]1(c1ccccc1)c1ccccc1
active: [1] 99.5% | [2] 99.7% | [3] 99.7% | [4] 99.7% | [5] 99.5% | [6] 99.5%

N#CC1c2ccccc2C=CN1C(=O)c1ccccc1 (configuration not stated)
inactive: [1] -15.9% | [2] -15.9% | [3] 12.5% | [4] -18.9% | [5] -8.95% | [6] -24.4%

CCCCCCCCCCOc1ccc(C=NC/C=C/c2ccc(CC)cc2)cc1
inactive: [1] -19.4% | [2] -13.8% | [3] -13.7% | [4] -50.8% | [5] -1.2% | [6] -23.4%

COc1ccc(/C=N/Nc2nc(C)c3c(n2)Nc2ccccc2NC3=O)cc1
inactive: [1] -15.2% | [2] 10.2% | [3] 3.55% | [4] -1.95% | [5] -1.45% | [6] -19.8%

CCc1nc2c(N)ncnc2o1
inactive: [1] -1.45% | [2] -1.5% | [3] -3.3% | [4] -37.3% | [5] -19.8% | [6] 11.4%

Cc1ccc(S(=O)(=O)OCC(C)C(c2ccccc2)c2ccccc2)cc1 (configuration not stated)
inactive: [1] 7.45% | [2] 1.9% | [3] -4.55% | [4] -20.9% | [5] -3.3% | [6] 0.2%

C/C=C/C(=O)OCCCCCCCCCCCC
inactive: [1] -41.1% | [2] -39% | [3] -18.8% | [4] -16.8% | [5] -15.6% | [6] -39.8%

COC(=O)c1ccc(N=Nc2ncc(CC(NC(C)=O)C(=O)OC)[nH]2)cc1 (configuration not stated)
inactive: [1] -16.9% | [2] -46.9% | [3] 20.9% | [4] -34.5% | [5] 4.2% | [6] -13.4%

O=C1NNC2(C(=O)N1)c1ccccc1-c1ccccc12
inactive: [1] 8.5% | [2] -19.5% | [3] 28.1% | [4] 24.9% | [5] 1.65% | [6] 15.2%

CC(C(/C=N/NC(N)=S)=N/NC(N)=S)N1C(=O)c2ccccc2C1=O (configuration not stated)
inactive: [1] 3.75% | [2] -11.2% | [3] -16.9% | [4] -5.1% | [5] 2.45% | [6] 23.9%

O=C1C=CC(=O)N1n1c(-c2ccccc2)n[nH]c1=O
inactive: [1] 4.05% | [2] -15.6% | [3] -16.9% | [4] -2.8% | [5] -8% | [6] -53.6%

C[N+]([O-])(C/C=C/c1ccccc1)c1ccccc1 (configuration not stated)
inactive: [1] -3.25% | [2] -2.3% | [3] -2.65% | [4] 5.45% | [5] -29.1% | [6] -2.7%

CC(C)C1NC(=O)[C@H](C)OC(=O)[C@@H](C(C)C)NC(=O)[C@@H](C)OC(=O)C(C(C)C)NC(=O)[C@H](C)OC1=O (some centres not stated)
inactive: [1] -36.7% | [2] -2.15% | [3] -17.1% | [4] 14.9% | [5] 2.85% | [6] -10.2%

CN(C)c1ccc(/C=N/NC(=O)c2ccc(N)cc2)cc1
inactive: [1] 1.35% | [2] 5.15% | [3] -12.7% | [4] -12.4% | [5] -2.4% | [6] 14.3%
